The values that follow come from PubChem BioAssay (NCATS).

Experiment [1] deals with Cytochrome P450 3A4 (Homo sapiens) (UniProt P08684). Briefly: qHTS Assay for Inhibitors and Substrates of Cytochrome P450 3A4 (AID 884). Further: nearly all actives have a fitted effect of over 50% in size. Further: potency means the concentration at half of the fitted maximal effect. On activity change, negative = inhibition: on the % scale 0 is the no-effect control and ±100 the full control effect. In outline: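 Luminescent readout of luciferin produced by CYP3A4 (20 nM) dealkylation of Luciferin-PPXE, 25 uM (its KM). NADPH-driven reaction ran 60 min at RT after 10 min compound preincubation; data scaled to 57 uM ketoconazole as 100% inhibition.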
On the technique in general: Quantitative high-throughput screening tests each substance at several concentrations.

Experiment [2] is described as follows: qHTS Assay for Lipid Storage Modulators (AID 1519; calls by dose curve; on activity change, negative = inhibition: on the % scale 0 is the no-effect control and ±100 the full control effect). The following applies: Drosophila S3 cells, BODIPY lipid droplet/cell ratio, laser cytometry, cells loaded with oleic acid; for activity change, negative = inhibition: at 57.5 µM (top of the series). In outline: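 Cells seeded at 5,000 per well were treated with compounds over a concentration series and loaded with oleic acid (400 uM, as added). Lipid droplet fluorescence (488 nm excitation, 500-530 nm channel) was read by laser-scanning cytometry and normalized to 20 uM Triacsin C.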

For experiment [3], the target named is Ubiquitin carboxyl-terminal hydrolase 1 (Homo sapiens) (UniProt O94782). Briefly: Inhibitors of USP1/UAF1: Pilot qHTS (AID 504865). Further: nearly all actives have a fitted effect of over 35% in size. Further: potency means the concentration at half of the fitted maximal effect.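 On activity change, negative = inhibition: rhodamine fluorescence freed from ubiquitin-rhodamine substrate followed over time; top concentration of the series differs between compounds; on the % scale 0 is the no-effect control and ±100 the full control effect.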 In outline: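 In 50mM HEPES pH 7.8 containing 0.5mM EDTA, 1mM TCEP, 0.1 mg/ml BSA and 0.01% Tween-20, 1nM USP1/UAF1 is exposed to compound for 15 min, then Ub-Rho (150nM final) is added and fluorescence is read over time.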
Experiment [4] addresses DNA dC->dU-editing enzyme APOBEC-3G (Homo sapiens) (UniProt Q9HC16). Briefly: qHTS for inhibitors of Vif-A3G interactions: Validation (AID 588379). Further: 0% is about no effect. In outline:
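Yellow fluorescence (Ex 488, Em 500-530) of Vif-coexpressing HeLa A3G-eYFP cells, scanned by Acumen cytometer, reports blocked A3G degradation. Cells plated at 700/well overnight at 37 deg C before compound addition, then a further overnight compound incubation at 37 deg C.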

The nature of experiment [5]: Confirmation and Secondary Assay for Modulators of Hemoglobin Beta Chain Splicing at IVS2 654 locus (AID 910).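 Further: HeLa cells stably carrying EGFP split by mutant beta-globin IVS2-654 intron; per-well total GFP intensity by laser scanning cytometry after 2-day treatment; % of control where 0% means no effect.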 The essentials:
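Readout: per-well total peak green fluorescence (488 nm ex, 500–520 nm em) from objects 5–250 µm, reflecting correct splicing of an EGFP-654 reporter. Compounds were applied for 2 days at 37 °C to overnight-plated HeLa EGFP-654 cells; controls were DMSO and 500 nM IVS2-654 PNA.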

Experiment [6] is described as follows: Confirmation and Secondary Assay for Modulators of Hemoglobin Beta Chain Splicing at IVS2 705 locus (AID 930).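 Further: HeLa cells stably expressing the EGFP-705 splicing reporter; % of control where 0% means no effect.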 The essentials: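 HeLa cells stably carrying EGFP interrupted by mutant beta-globin IVS2-705 intron (CMV-driven) were seeded at 500 cells/well, treated next day with compound for 2 days at 37C; corrected splicing restores EGFP, read as total peak GFP intensity per well.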

Experiment [7] has as its target Luciferin 4-monooxygenase (Photinus pyralis) (UniProt P08659). The experiment in a line: Biochemical firefly luciferase enzyme assay for NPC (AID 624030).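 Further: purified P. pyralis luciferase at 10 nM with luciferin and ATP substrate; 0% = DMSO and -100% = full luciferase inhibition by PTC124 control; nearly all actives have a fitted effect of over 70% in size.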 In outline: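 Direct inhibition of firefly luciferase enzyme (10 nM final, 50 mM Tris Acetate) assessed by luminescence within 5 minutes. Percent activity scaled between DMSO and PTC124 positive control, with concentration-effect curves classified by fit quality and response.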

The target in experiment [8] is Cytochrome P450 3A4 (Homo sapiens) (UniProt P08684). Briefly: qHTS Assay for Activators of Cytochrome P450 3A4 (AID 885). Further: nearly all actives have a fitted effect of over 65% in size. The essentials: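 Activators are scored by enhanced luminescence from CYP3A4 conversion of luciferin-PPXE (25uM, equal to KM) to luciferin, after 60 min at RT with an NADPH-regenerating system.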
The mark [9] stands for this setting: measured here: cell count channel max response.
Setting [10] is: measured here: lipid channel max response.

Results filed as inconclusive are left out. Activity calls are given as the source filed them. Unless noted, the call rests on the fitted dose curve; in most records, active means well fitted curve in the direction sought with a large enough effect; inconclusive means small, poorly fitted or top-dose-only effect, or another doubt; inactive means no such curve, though single readings can be large; an effect the other way counts as inactive or inconclusive.

Sequence of Cytochrome P450 3A4 (Homo sapiens) (P08684 whole entry, looked up): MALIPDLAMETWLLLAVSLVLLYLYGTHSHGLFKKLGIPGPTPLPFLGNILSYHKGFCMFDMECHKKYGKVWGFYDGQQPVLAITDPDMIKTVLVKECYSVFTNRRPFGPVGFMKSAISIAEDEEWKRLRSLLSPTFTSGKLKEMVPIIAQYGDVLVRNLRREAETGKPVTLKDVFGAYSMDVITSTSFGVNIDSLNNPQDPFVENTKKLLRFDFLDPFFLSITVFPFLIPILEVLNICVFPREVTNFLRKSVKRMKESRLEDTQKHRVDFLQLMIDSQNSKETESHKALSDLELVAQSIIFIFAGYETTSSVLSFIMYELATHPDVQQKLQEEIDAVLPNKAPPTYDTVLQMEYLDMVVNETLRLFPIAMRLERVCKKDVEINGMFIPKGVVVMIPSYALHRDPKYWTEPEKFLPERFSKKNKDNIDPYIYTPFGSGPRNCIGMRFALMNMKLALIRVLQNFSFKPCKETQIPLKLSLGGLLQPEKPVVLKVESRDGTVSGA
Sequence of Ubiquitin carboxyl-terminal hydrolase 1 (Homo sapiens) (O94782 whole entry, looked up): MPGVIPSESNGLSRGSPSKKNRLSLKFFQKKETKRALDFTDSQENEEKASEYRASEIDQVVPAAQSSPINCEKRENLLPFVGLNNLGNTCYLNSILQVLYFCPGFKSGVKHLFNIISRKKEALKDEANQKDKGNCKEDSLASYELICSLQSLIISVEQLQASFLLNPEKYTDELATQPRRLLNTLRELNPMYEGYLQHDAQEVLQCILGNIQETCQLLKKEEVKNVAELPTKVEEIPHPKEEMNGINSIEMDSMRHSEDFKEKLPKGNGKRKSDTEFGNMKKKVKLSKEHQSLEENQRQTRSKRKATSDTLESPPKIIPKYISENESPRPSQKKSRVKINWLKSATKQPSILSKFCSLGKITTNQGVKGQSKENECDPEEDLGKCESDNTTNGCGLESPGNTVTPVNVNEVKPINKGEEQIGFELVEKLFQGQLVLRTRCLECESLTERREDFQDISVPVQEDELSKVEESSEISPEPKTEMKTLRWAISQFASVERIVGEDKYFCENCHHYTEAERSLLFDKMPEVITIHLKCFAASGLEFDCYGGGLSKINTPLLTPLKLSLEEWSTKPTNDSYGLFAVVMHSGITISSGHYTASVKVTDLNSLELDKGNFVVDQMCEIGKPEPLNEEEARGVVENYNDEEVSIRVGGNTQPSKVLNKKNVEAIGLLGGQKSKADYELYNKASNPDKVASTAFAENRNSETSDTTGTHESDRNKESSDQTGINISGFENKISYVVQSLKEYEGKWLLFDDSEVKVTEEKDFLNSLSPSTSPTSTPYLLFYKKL
Sequence of DNA dC->dU-editing enzyme APOBEC-3G (Homo sapiens) (Q9HC16 whole entry, looked up): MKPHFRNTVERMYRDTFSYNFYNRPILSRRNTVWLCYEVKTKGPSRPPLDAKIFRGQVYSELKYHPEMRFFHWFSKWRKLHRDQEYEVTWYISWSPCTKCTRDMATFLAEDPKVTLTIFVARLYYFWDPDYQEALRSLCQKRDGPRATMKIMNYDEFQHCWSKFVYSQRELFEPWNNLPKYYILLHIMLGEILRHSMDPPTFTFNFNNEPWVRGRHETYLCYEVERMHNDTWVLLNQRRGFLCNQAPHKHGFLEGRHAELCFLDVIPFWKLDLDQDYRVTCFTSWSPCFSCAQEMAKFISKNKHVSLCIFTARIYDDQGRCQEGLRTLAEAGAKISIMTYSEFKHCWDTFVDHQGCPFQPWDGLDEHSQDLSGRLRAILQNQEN
Sequence of Luciferin 4-monooxygenase (Photinus pyralis) (P08659 whole entry, looked up): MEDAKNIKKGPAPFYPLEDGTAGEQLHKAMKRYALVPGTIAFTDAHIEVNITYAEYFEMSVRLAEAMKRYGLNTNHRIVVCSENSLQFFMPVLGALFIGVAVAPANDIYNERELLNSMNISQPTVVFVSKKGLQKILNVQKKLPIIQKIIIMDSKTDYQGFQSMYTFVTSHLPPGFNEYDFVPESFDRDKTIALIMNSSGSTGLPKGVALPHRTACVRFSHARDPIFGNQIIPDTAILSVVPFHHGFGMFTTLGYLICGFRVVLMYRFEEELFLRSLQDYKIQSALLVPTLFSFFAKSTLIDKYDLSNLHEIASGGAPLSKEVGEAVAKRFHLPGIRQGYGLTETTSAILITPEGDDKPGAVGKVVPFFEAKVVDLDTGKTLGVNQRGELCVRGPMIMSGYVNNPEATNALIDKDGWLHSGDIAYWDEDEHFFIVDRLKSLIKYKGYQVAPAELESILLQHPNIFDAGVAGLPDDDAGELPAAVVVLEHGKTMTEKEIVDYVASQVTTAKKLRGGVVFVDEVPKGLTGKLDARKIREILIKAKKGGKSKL

As for `CC1=C(C2=C(C)C(C(C)C)C3=C(C(=O)C(O)C3O)C2O)C(O)C2=C(C(O)C(O)C2=O)C1C(C)C` (stereo unspecified), the Potency entry in experiment [1] and in experiment [3] was “inactive” throughout. Moreover, in experiment [2], the activity change, negative = inhibition was 1.34% (inactive). In addition, the max response is 12.4% in experiment [2] (setting [9]) and 12.8% in experiment [2] (setting [10]). The call in experiment [4] was inactive.
As for `C=CC1=C(C(=O)O)N2C(=O)C(NC(=O)/C(=N\O)c3csc(N)n3)C2SC1` (stereo unspecified), the Potency result in experiment [1], in experiment [5], in experiment [6], in experiment [3] and in experiment [7] was “inactive” throughout. The activity change, negative = inhibition in experiment [2] is 3.88% (inactive). The max response in experiment [2] (setting [9]) was 11.5%; in experiment [2] (setting [10]) it was 17.7%.
Turning to `Nc1ncnc2c1ncn2C1CC(O)C(CO)O1` (stereo unspecified), the Potency result in experiment [1], in experiment [5], in experiment [6] and in experiment [3] was “inactive” each time. In experiment [2], the activity change, negative = inhibition is -2.62% (inactive). Also, the max response in experiment [2] (setting [9]) was -5.57%; in experiment [2] (setting [10]), -5.3%. In addition, the call in experiment [4] was inactive.
For `CC(=O)OC1CC2C(C)(C)C(O)CC(O)[C@@]2(C)C2CC[C@@]3(C)C(=CC(=O)OC3c3ccoc3)[C@]12C` (stereo partly specified), the Potency in experiment [1] is 3.98 µM (active). Also, the Potency result in experiment [8], in experiment [5], in experiment [6] and in experiment [3] was “inactive” throughout. Besides, in experiment [2], the activity change, negative = inhibition was 0.404% (inactive). Also, the max response is -0.781% in experiment [2] (setting [9]) and 3.91% in experiment [2] (setting [10]).
`O=c1cc(-c2ccc(O)c(O)c2)oc2ccccc12`: the Potency in experiment [1] was 15.8 µM (active). For the same compound, the Potency entry in experiment [8], in experiment [5], in experiment [6] and in experiment [3] was “inactive” in each case. For the same compound, in experiment [2], the activity change, negative = inhibition is 2.38% (inactive). In addition, the max response in experiment [2] (setting [9]) is -4.12%; in experiment [2] (setting [10]) it was 2.75%.
For `O=C(O)CCCCC1SCC2NC(=O)NC21` (stereo unspecified), the Potency entry in experiment [1], in experiment [5], in experiment [6], in experiment [3] and in experiment [7] was “inactive” each time. The activity change, negative = inhibition in experiment [2] is 0.834% (inactive). Besides, the max response in experiment [2] (setting [9]) is 11.8%; in experiment [2] (setting [10]), 16%.
Regarding `COc1cccc2c1CCC1CC(=O)CC[C@@]21C` (stereo partly specified), in experiment [1], the Potency was 15.8 µM (active). The Potency result in experiment [8], in experiment [5], in experiment [6] and in experiment [3] was “inactive” throughout. Besides, the activity change, negative = inhibition in experiment [2] was 4.57% (inactive). In addition, the results for the max response in experiment [2] (setting [9]) and in experiment [2] (setting [10]) were -12.9% and -5.49%, respectively.
With `O=C1c2ccccc2C(=O)c2c(O)c(O)cc(O)c21`, the Potency result in experiment [8], in experiment [5] and in experiment [6] was “inactive” throughout. Also, the activity change, negative = inhibition in experiment [2] is 12.2% (inactive). Further, the max response in experiment [2] (setting [9]) is -4.21%; in experiment [2] (setting [10]), 7.97%. Besides, the Potency in experiment [3] is 25.1 µM (active). The outcome in experiment [4] was inactive.
As for `CCCCCC(=O)Cc1cc(O)cc(O)c1C(=O)Oc1cc(CC(=O)CCCCC)c(C(=O)O)c(OC)c1`, in experiment [1], the Potency is 15.8 µM (active). In addition, the Potency result in experiment [8], in experiment [5], in experiment [6] and in experiment [3] was “inactive” throughout. For the same compound, the activity change, negative = inhibition in experiment [2] is 4.27% (inactive). Further, the max response is 7.66% in experiment [2] (setting [9]) and 16.1% in experiment [2] (setting [10]).
For `Nc1ccn([C@@H]2O[C@H](CO)[C@@H](OP(=O)(O)O)[C@H]2O)c(=O)n1`, the Potency result in experiment [8] and in experiment [3] was “inactive” in each case. The activity change, negative = inhibition in experiment [2] is 4.4% (inactive). In addition, the results for the max response in experiment [2] (setting [9]) and in experiment [2] (setting [10]) were 7.76% and 8.34%, respectively. For the same compound, in experiment [4], the outcome was inactive.
